High-throughput results (PubChem)
Exocytosis inh – LAMP-1 surface exposure blockers, TALL-104 cells – cell-based, flow cytometry, MLPCN library, primary screen; AID 651702, 2012; 360,000 compounds, 0.66% hits; TALL-104 LAMP-1 surface exposure; cells stimulated with thapsigargin and PMA; inhibition, % at 10 µM;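 active = inhibition above about 55%, limit read from the data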
SMARCA2 act – SMARCA2 (BRM) function activators, primary screen, cell-based, luminescence, high throughput; MG213 cells, MMTV-luciferase reporter, dexamethasone, overnight; activation, % at 9.1 µM; 370,000 compounds, 1% hits; AID 652017, 2013; in the data active = activation above about 7.8%;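 note: 0% = vehicle wells and 100% = reference activator wells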
MIN6 prolif – inducers of MIN6 beta-cell proliferation, primary screen, ATP luminescence, uHTS. MIN6 cells proliferation, ATPlite luminescence, 48 h; cells starved in 0.2% serum; 100% = growth in 10% serum. proliferation, % at 10 µM. 330,000 compounds, 0.29% hits;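 active = compounds whose signal lies at least 3.5 SD above the mean of all wells on their plate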;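 note: 0% = DMSO-treated cells in low-serum medium and 100% = 10% serum control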
ALR H2O2 inh – inhibitors of human ALR sulfhydryl oxidase, primary screen, biochemical, H2O2 detection, HRP-luminol luminescence, single point; purified ALR, DTT oxidation; inhibition, % (test concentration not listed); 290,000 compounds, 3.8% hits; AID 485317, 2010;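 active = mean replicate inhibition above about 79%, with every replicate also reaching it, limit read from the data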
Target sequence (P55789 whole entry, looked up): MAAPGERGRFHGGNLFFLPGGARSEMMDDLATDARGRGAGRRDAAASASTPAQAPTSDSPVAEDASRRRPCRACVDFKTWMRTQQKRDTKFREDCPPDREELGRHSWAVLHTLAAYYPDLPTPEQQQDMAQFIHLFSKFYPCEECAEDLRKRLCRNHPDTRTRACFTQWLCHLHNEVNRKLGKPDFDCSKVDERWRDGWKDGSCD
JMJD2C inh – inhibitors of GASC-1 histone demethylase, primary screen, biochemical, fluorescence, DELFIA europium | Lysine-specific demethylase 4C (Homo sapiens), Q9H3R0 | GST-JMJD2C(1-420) H3K9me3 demethylation | inhibition, % at 2.35 µM | 330,000 compounds, 0.069% hits | AID 2099, 2009;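 active = more than half of a compound's replicate wells show inhibition beyond 50%, single wells judged on their own value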;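 note: signal counts dimethyl H3K9 product captured on neutravidin plate; 0% = median of DMSO wells and 100% = 0.3 times that DMSO median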
Target sequence (Q9H3R0 1-420 limits assumed): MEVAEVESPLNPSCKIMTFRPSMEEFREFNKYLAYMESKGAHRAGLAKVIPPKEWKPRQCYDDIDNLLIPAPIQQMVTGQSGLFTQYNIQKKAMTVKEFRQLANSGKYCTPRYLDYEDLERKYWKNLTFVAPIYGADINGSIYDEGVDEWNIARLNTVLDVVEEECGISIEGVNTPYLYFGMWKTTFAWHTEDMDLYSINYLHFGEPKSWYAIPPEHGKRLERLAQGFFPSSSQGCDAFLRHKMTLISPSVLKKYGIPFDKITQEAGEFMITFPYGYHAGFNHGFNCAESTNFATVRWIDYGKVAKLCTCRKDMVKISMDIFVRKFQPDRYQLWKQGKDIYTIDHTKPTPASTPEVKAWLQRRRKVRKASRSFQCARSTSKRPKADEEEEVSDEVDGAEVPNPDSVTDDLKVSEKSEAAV
M18AAP inhibitor – PfM18AAP inhibitors, malaria aminopeptidase, primary screen, biochemical, QFRET, recombinant enzyme; M18 aspartyl aminopeptidase (Plasmodium falciparum 3D7); H-Glu-NHMec fluorogenic cleavage; inhibition, % at 7.35 µM; 290,000 compounds, 1.2% hits;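 active = inhibition above the campaign mean inhibition over all tested compounds plus 3 SD, cut at about 28% in these data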;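 note: 0% = plate median of test compound wells and 100% = 2 mM ZnCl2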
SMARCA2 act conf – SMARCA2 (BRM) function activators, confirmation, cell-based, luminescence, triplicate; MG213 cells, MMTV-luciferase with dexamethasone, overnight; MG213 cells expressing E1A, Rb sequestered; DMSO wells 0%, reference activator 100%; shares compounds with SMARCA2 act; activation, % at 9.1 µM; 3,500 compounds, 30% hits;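 active = activation above its plate's cutoff, the mean activation of tested wells plus 3 SD, cut at about 7.9% in these data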
GAL4-VP16 Luc – GAL4-VP16 luciferase reporter activation, counter-screen for SMARCA2 (BRM) activator project, cell-based, pG5luc, luminescence, high throughput. shares compounds with SMARCA2 act. HEK293 GAL4-VP16 pG5luc reporter; scaled: DMSO wells 0%, SAHA wells 100%. activation, % at 9.1 µM. 3,500 compounds, 41% hits. AID 686939, 2013;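 active = activation above the solvent-only control well mean plus 3 SD, averaged across control plates, cut at about 5.2% in these data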
An asterisk follows results filed as active; ? = inconclusive; . = no result shown. Compounds with a hit are over-represented: about 5.4% of the library has one in this group of screens.

SMILES	Exocytosis inh	SMARCA2 act	MIN6 prolif	ALR H2O2 inh	JMJD2C inh	M18AAP inhibitor	SMARCA2 act conf	GAL4-VP16 Luc
CCN(CC)S(=O)(=O)c1ccc(NC(=O)CCC2CCCCC2)cc1	-2.0	9.4*	.	1.0	1.6	13.6	4.9	0.7
COC(=O)C1CN(Cc2ccc(F)cc2)CCS(=O)(=O)N1Cc1ccc(F)cc1 (stereo unspecified)	.	-1.0	.	.	.	.	.	.
O=C(COc1ccccc1CNCc1ccccc1)Nc1ccccc1	1.8	9.9*	-6.0	-40.7	0.2	3.6	3.2	0.6
CN1CC=C(c2ccccc2)N(c2ccccc2)C1=O	.	0.8	.	.	.	.	.	.
Cc1ccc(C)c(NNC(N)=S)c1	0.8	-0.2	-1.8	.	1.3	-28.9	.	.
COc1ccc(-c2nnc(SCC(=O)Nc3cccc(Cl)c3)o2)cc1	10.4	11.5*	-3.6	-7.9	4.5	1.8	0.8	7.2*
C=CCn1c(-c2cccnc2Cl)nc2ccccc21	-2.4	2.0	-1.6	-2.5	-4.8	5.9	.	.
COc1nc(N=C(N)N)nc2ccc(C)cc12	.	8.8*	0.9	-7.2	-12.9	-4.8	42.8*	1.9
CCN1CCN(c2ccc(NC(=O)c3ccc4c(c3)OCCO4)cc2C)CC1	0.4	10.9*	-2.1	.	.	.	7.1	7.9*
CC(C)[C@@H](CO)N(Cc1cn(Cc2ccccc2)nn1)S(=O)(=O)c1ccccc1Br	.	-2.2	.	.	.	.	.	.
COc1ccc(Nc2nc3cc(-c4sccc4C)sc3c(=O)n2C)cc1OC	23.0	9.3*	.	.	.	.	3.5	8.4*
N=c1c2c(-c3ccccc3)c(-c3ccccc3)n(Cc3ccccc3)c2ncn1CCO	14.5	8.7*	-5.5	-9.3	-13.5	-1.0	1.8	-1.7
C[C@@H]1CNCCN1c1ccc(N2CCN(Cc3ccccc3)[C@@H](C)C2)c(C#N)c1	.	0.6	.	.	.	.	.	.
COc1ccc(OCc2nnc(SC3CCOC3=O)n2-c2ccccc2)cc1 (stereo unspecified)	-0.9	-2.3	-1.8	-4.5	1.3	-2.2	.	.
Cc1ccc2c(CN(C)Cc3ccccc3)cc(=O)oc2c1	-5.6	10.7*	.	.	.	.	12.4*	11.5*
O=C(CCc1ccccc1)N[C@H]1[C@H](OCc2ccccc2)CCC[C@@]12C(=O)N(Cc1ccccc1)c1ccc(-c3cnccn3)cc12	.	-5.7	.	.	.	.	.	.
Cc1occc1-c1nnc(SCC(=O)N2CCCCC2C)o1 (stereo unspecified)	-2.0	-3.0	-1.6	3.4	-0.8	.	.	.
CN(C)c1ccc(/C=C2\CCCc3c2nc2ccccc2c3C(=O)O)cc1	-17.6	9.6*	-2.7	.	15.0	8.4	3.6	5.5*
CCOC(=O)C1=NN(c2ccc(F)cc2)C2=NC(C)=C(C(=O)OC)C(c3cccs3)N12 (stereo unspecified)	1.4	8.8*	-1.4	1.7	-5.2	8.6	-2.5	3.2
COCCCN1C(=O)[C@H](CC(=O)N2CCSCC2)[C@]2(C(=O)OC)CCCCC=C12	.	-3.8	.	.	.	.	.	.
Cc1ccc(NCCC(=O)c2cccc([N+](=O)[O-])c2)c(C)c1	22.4	8.6*	-5.5	?	2.3	0.7	7.4	3.4
COc1ccccc1NS(=O)(=O)c1cccc(NC(=O)c2cc3ccccc3oc2=O)c1	-6.2	8.1*	0.6	2.4	60.2	-5.4	4.2	9.5*
O=C(O)CCc1c(C(=O)O)[nH]c2ccccc12	-1.9	0.3	-2.5	-6.1	0.5	1.2	.	.
Cc1ccc(C2/C(=C(\O)c3cnn(-c4ccccc4)c3C)C(=O)C(=O)N2CCN(C)C)o1 (stereo unspecified)	-1.5	1.7	-2.3	-1.0	11.7	8.4	.	.
O=C1C(NC(=O)C(F)(F)Br)CCCCN1Cc1cccc(C(F)(F)F)c1 (stereo unspecified)	.	-0.5	.	.	.	.	.	.
SMILES	Exocytosis inh	SMARCA2 act	MIN6 prolif	ALR H2O2 inh	JMJD2C inh	M18AAP inhibitor	SMARCA2 act conf	GAL4-VP16 Luc
COc1cc(CC(=O)Nc2ccccc2N2CCCCC2)cc(OC)c1OC	1.3	-7.3	5.7	-0.4	6.2	-1.8	.	.
COC(=O)c1ccccc1NC(=O)N1CCc2ccc(NC(=O)c3ccccn3)cc2C1	13.9	8.1*	-5.0	.	10.0	-15.0	5.7	7.5*
CCOC(=O)[C@]12CCCC3=C1N(CCC3)C(=O)[C@@H](CC(=O)NCCCCc1ccccc1)C2	.	-4.9	.	.	.	.	.	.
C=CCn1c(-c2ccccc2)c[nH]c1=S	-1.3	12.7*	0.2	36.8	5.3	-1.1	5.0	6.0*
Cc1ccc(/C=N/NC(=O)c2ccccn2)s1	-3.5	1.0	-1.8	3.8	-2.3	1.1	.	.
COc1ccc(N)cc1-n1cnnn1	3.2	-1.1	-2.6	10.8	9.4	-4.4	.	.
Cc1ccc(-c2n[nH]c(=S)n2Cc2ccccc2)cc1	0.6	-3.3	-0.5	55.4	0.8	-0.1	.	.
CN(C(=O)c1cc(-c2ccccc2)on1)C1CCCCC1	0.5	9.1*	-1.2	1.6	-10.2	-5.7	11.1*	9.3*
COc1cc(OC)c(C(=O)O/N=C(\N)c2ccccc2)cc1OC	-8.1	8.6*	-3.2	-2.4	-16.5	0.4	3.5	1.7
CCN1CCCCC(NC(=O)c2ccccc2C)C1=O (stereo unspecified)	.	2.7	.	.	.	.	.	.
CC(=O)N/C(N)=N/c1nc(=O)c2ccccc2s1	-8.4	8.2*	-3.3	9.2	-20.3	0.3	13.1*	8.9*
c1cc(-c2cc3cc4c(cc3cn2)OCO4)cs1	4.5	8.9*	-2.0	-2.7	5.0	.	3.3	7.9*
CN(CCc1ccccn1)C(=O)c1cccnc1Oc1ccccc1	-0.5	11.6*	-2.7	2.5	-3.2	-1.3	-0.8	1.8
COc1ccc(-n2nc3cc(C)c(N)c(Br)c3n2)cc1	9.2	8.4*	-2.7	-21.7	-7.2	-0.6	10.6*	11.1*
